# Shown are actives, neighbours in structure and some others; about 0.39% of the full set was active somewhere.
# CBFb RUNX1 block: CBF-beta/RUNX1 interaction disruption | Q01196+Q13951 | AlphaScreen CBFb-His/RUNX1-biotin binding, biochemical | Potency, µM (titrated, usually from 59.8 µM), without a hit: at the highest dose activity, negative = inhibition, actives largely listed as inhibitors | 230,000 tested, under 10 active; also: % of control where 0% means no effect
#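 Inhibition was taken as any reduction in AlphaScreen signal from the CBF-beta–RUNX1 pair (His and biotin tags, 30 nM each), measured after compound (15 min) and bead (90 min) incubations at room temperature.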
# TRPV1 agonist: agonists of human vanilloid receptor 1 (TRPV1); activation, % at 8.33 µM; hit rate 0.19% among 320,000; TRPV1-expressing cells, Fluo-8 calcium influx, agonist mode; in the data active = activation above about 80%; inconclusive = between about 30% and that limit; also: 0% is about no effect
#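 Cells expressing TRPV1 were dye-loaded with Fluo-8 and read kinetically: 10 s baseline, 3 min after compound (agonist portion), then 2 min after EC20 capsaicin (allosteric enhancer portion). Calcium-bound dye fluorescence at 480/520 nm.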
# TRPV1 potentiator: enhances activation of the human vanilloid receptor TRPV1. TRPV1-expressing cells, Fluo-8 calcium influx, capsaicin EC20 potentiation. potentiation, % at 8.33 µM. hit rate 0.02% among 320,000. AID 540277; in the data active = potentiation above about 80%; inconclusive = between about 30% and that limit; also: 0% is about no effect
#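 Fluo-8 calcium influx in TRPV1-expressing cells, kinetic read (ex 480/em 520 nm). Compound added and read 3 min for agonist activity, followed by capsaicin at EC20 final and 2 min further read for enhancement.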
# A-T KAP1 phos: candidate therapy for ataxia-telangiectasia; F2112 A-T fibroblasts, KAP-1 phosphorylation AlphaLISA; neocarzinostatin DNA damage 30 min before lysis; Potency, µM (top dose mostly 57.5 µM), without a hit: top-dose activation, usual class: activators; hit rate 0.19% among 320,000; AID 485349; also: potency is read from the fitted curve at half-maximal effect; % of control where 0% means no effect; nearly all actives have a fitted effect of over 45% in size
#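 ATM-like activity read as KAP-1 phosphorylation via AlphaLISA donor/acceptor antibody pairs after lysis and 6 hr at 25C. Cells were ATM-null patient fibroblasts (F2112, hTERT), dosed 60 min, then exposed to the DSB inducer NCS for 30 min.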
# Anesthetic bind: candidate novel general anesthetic via apoferritin binding; hit rate 0.074% among 350,000; AID 485281; apoferritin/1-aminoanthracene competitive binding, fluorescence; Potency, µM (titrated, usually from 77.5 µM), inactives show at the top dose activity change, negative = displacement, most hits filed as inhibitors; P02791; also: potency is read from the fitted curve at half-maximal effect; % is scaled to controls: 0 for no effect and ±100 for the full control effect; nearly all actives have a fitted effect of over 20% in size
# Target sequence (P02791 2-175 limits assumed): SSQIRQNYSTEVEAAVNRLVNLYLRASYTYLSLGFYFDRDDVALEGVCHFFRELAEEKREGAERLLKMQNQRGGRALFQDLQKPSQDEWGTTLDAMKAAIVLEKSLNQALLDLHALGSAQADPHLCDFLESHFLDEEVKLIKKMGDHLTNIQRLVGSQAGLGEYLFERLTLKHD
#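 Horse-spleen apoferritin (10 uM) was mixed with 50% saturated 1-aminoanthracene in PBS, exposed to compounds for 10 min at room temperature, and read for fluorescence (ex 380 nm, em 535 nm). Competitive displacement was fitted with a four-parameter Hill equation.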
# An asterisk follows results filed as active; ? = inconclusive; . = no result shown; [ ] = dose if it differs, or a comment. Unless noted, calls follow the shape of the dose curve; as a rule, active = well fitted curve in the direction sought with a large enough effect; inconclusive = small, poorly fitted or top-dose-only effect, or another doubt; inactive = no such curve, though single readings can be large; an effect the other way counts as inactive or inconclusive.
SMILES,CBFb RUNX1 block,TRPV1 agonist,TRPV1 potentiator,A-T KAP1 phos,Anesthetic bind
COc1cccc(/C=C/C(=O)Nc2cccc(C(C)=O)c2)c1OC,-9%,90*,-16,-3%,-16%
COc1ccc(C2=Nn3c(nnc3-c3ccc(OC)c(OC)c3)SC2)c(OC)c1,-2%,.,.,.,-21%
CCCCCCc1cc2cc(S(=O)(=O)c3ccc(F)cc3)c(=O)oc2cc1O,-4%,21,-18,28µM*,1%
OC[C@H]1OC(O)[C@H](O)[C@@H](O)[C@@H]1O (stereo partly drawn),6%,.,.,.,5%
COC(=O)C1=C(C)NC(C)=C(C(=O)NCCCN2CCC(c3ccccc3)(c3ccccc3)CC2)C1c1ccc([N+](=O)[O-])cc1 (stereo not drawn),-15%,.,.,.,-22%
O=C(NCc1cccnc1)c1ccc(-c2cc(Cl)ccc2Cl)o1,5%,?,-11,-2%,-15%
N#CC(Cc1ccc(O)c(O)c1)C(=O)N1CCc2ccccc21 (stereo not drawn),-22%,.,.,.,.
NOCc1ccccc1,1%,.,.,.,-7%
O=C(O)c1cnn2c(C(F)(F)F)cc(-c3ccco3)nc12,13%,-1,1,-4%,0%
Fc1cccc(Cl)c1CNC(c1ccccc1)c1ccccc1,?,0,0,32µM*,1%
C[C@]12CC[C@@H]3c4ccc(OC(=O)c5ccccc5)cc4CC[C@H]3[C@@H]1CC[C@@H]2O,2%,1,-3,18µM*,-6%
CC(C)(C)c1cc(NC(=O)c2cccc(S(=O)(=O)N3CCOCC3)c2)no1,-2%,80*,-7,10%,-4%
C=CCn1c2ccccc2c(=O)c2cc(C#CC[C@@H](C)O)ccc21,.,20,-21,20µM*,.
NNc1nc2c(-c3cccc(C(F)(F)F)c3)nnn2c2ccccc12,.,0,-3,25µM*,-17%
Cc1ccc(-c2csc(NC(=O)CN3CCOCC3)n2)cc1C,.,95*,-14,4%,-11%
O=C1OC(c2ccccc2)=C/C1=C/N1CCCCC1,-1%,81*,-3,0%,-20%
NNC(=O)c1cccc(S(=O)(=O)Nc2cc(Cl)ccc2Cl)c1,3%,8,27,28µM*,-14%
CCC(=O)N1C2=C(c3ccccc3[C@@H]1CC(=O)Nc1ccc3ccccc3c1)[C@@H]1C(=O)N(c3ccccc3)C(=O)[C@@H]1[C@H](C)C2,-1%[13.1 µM],.,.,.,.
CC(C)(C)c1cc(C(=O)Nc2ccc(F)cc2)n(Cc2ccc(F)cc2)n1,27%,88*,-23,-2%,-1%
Cc1cccc(C(=O)OCc2cc(=O)n3nc(C4CCCCC4)sc3n2)c1,.,.,.,.,-8%
COc1ccccc1NCc1ccc([N+](=O)[O-])s1,-2%,-4,14,0%,?
CCS(=O)(=O)c1ccc2oc(SCC(=O)NC3CCCC(C)C3C)nc2c1 (stereo not drawn),-6%,-1,-4,3%,50µM*
CCOC(=O)NCCOc1ccc(Oc2ccccc2)cc1,?,.,.,.,-2%
CCN(CC)S(=O)(=O)c1ccc(NC(=O)c2ccc(N(C)S(C)(=O)=O)cc2)cc1,4%,25,-28,.,-18%
CCOC(=O)c1c(-c2ccccc2)oc2ccc(OCC(O)CNCCN(C)C)cc12 (stereo not drawn),.,-4,20,40µM*,-2%
SMILES,CBFb RUNX1 block,TRPV1 agonist,TRPV1 potentiator,A-T KAP1 phos,Anesthetic bind
Cc1cc(=O)oc2cc(NC(=O)[C@H](CCCCN)NC(=O)[C@H](CC3CCCCC3)NC(=O)OCC3c4ccccc4-c4ccccc43)ccc12,11%,.,.,.,?
C=C1C(=O)OC(CCCCCCCC)C1C(=O)O (stereo not drawn),8%,.,.,.,5%
O=C(OCn1nnc2ccccc2c1=O)C1CCCCC1,-5%,-4,-11,12%,40µM*
COc1cc(C(C)C)c2c(c1)S(=O)(=O)N(COc1cc(=O)n3cccc(OCCN4CCCCC4)c3n1)C2=O,3%,.,.,.,?
CCN(CC)c1ccc(NC(=O)c2ccc3c(c2)OCO3)c(C)c1,.,82*,-20,-12%,-18%
CC(NC(=O)COC(=O)Cc1ccsc1)C1CC2CCC1C2 (stereo not drawn),-4%,?,-29,-3%,16µM*
Cc1nc(C)c(-c2ccc(SCC(=O)Nc3ccccc3F)nn2)s1,.,.,.,.,22µM*
Cc1ccc2nc(NC(=O)c3ccc4ncsc4c3)sc2c1,?,?,9,5%,-10%
O=C(Nc1cccnc1)c1cc2c(ccc3ccccc32)o1,4%,?,-19,.,-13%
O=C(Nc1ccccc1F)c1ccc(O)c2ncccc12,.,.,.,-9%,.
CNC(=O)c1csc(-c2ccc(C)cc2)n1,5%,81*,-15,-1%,-7%

# Assay outcomes: PubChem, National Center for Advancing Translational Sciences (NCATS)
